Screens from PubChem.
Shown are actives, neighbours in structure and some others; about 17% of the full set was active somewhere.
DT40 TDP1 CPT – DT40-hTDP1 cell growth loss with CPT; AID 686979; chicken DT40 Tdp1-/-;hTDP1 cells + 20 nM CPT, ATP luminescence, 48 h; Potency, µM (doses to about 46.2 µM), inactives show top-dose activity change, negative = growth inhibition, usual class: inhibitors; 12% of 420,000 active; also: % is scaled to controls: 0 for no effect and ±100 for the full control effect; nearly all actives have a fitted effect of over 55% in size
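Chicken DT40 Tdp1-/- cells stably complemented with human TDP1 were seeded at 400 cells/well in medium containing 20 nM camptothecin, exposed to pin-transferred compounds, and grown at 37 °C for at least 48 hr. Viability was read as ATP luminescence.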
TDP1 inh – TDP1 (human) enzyme inhibition. Q9NUW8. recombinant TDP1, AlphaScreen DNA substrate cleavage. Potency, µM (doses to about 130 µM), inactives show top-dose activity change, negative = inhibition, hits mostly inhibitors. 0.28% of 350,000 active. AID 485290; also: % is scaled to controls: 0 for no effect and ±100 for the full control effect; nearly all actives have a fitted effect of over 40% in size
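AlphaScreen read-out: signal falls as enzyme removes the 3' tyrosine-FITC from a 5'-biotinylated DNA oligo (15 nM, 5 min, RT). Enzyme was E. coli-made recombinant Tdp1 at 1 nM, exposed to compound for 15 min beforehand; beads 10 ug/ml, 10 min.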
TDP1 cell noCPT – qHTS for Inhibitors of human tyrosyl-DNA phosphodiesterase 1 (TDP1): qHTS in cells in absence of CPT. 15% of 420,000 active. DT40 Tdp1-/- hTDP1 cells, no CPT, ATP luminescence, 48 h. Potency, µM (doses to about 46.2 µM), for the others: top-dose activity change, negative = growth inhibition, usual class: inhibitors; also: % is scaled to controls: 0 for no effect and ±100 for the full control effect; nearly all actives have a fitted effect of over 55% in size
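No-CPT arm: Tdp1-/-;hTDP1 DT40 cells (400/well) plus compounds, incubated ≥48 hr at 37 °C. Readout CellTiter-Glo luminescence.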
ClpP mod – qHTS Assay for Activators of ClpP; purified B. subtilis ClpP, FRET peptide cleavage, 20 min; Potency, µM (doses to about 57.5 µM), for inactives: top-dose activity change, negative = active; 1.9% of 340,000 active; AID 651965, 2013; active = well fitted falling curve with a large enough effect; inconclusive = small, poorly fitted or top-dose-only effect; inactive = no such curve, though single readings can be large or run the other way; also: the source files actives as falling curves though it sought activators and does not explain the sign; nearly all actives have a fitted effect of over 65% in size
Target sequence (P80244 whole entry, looked up): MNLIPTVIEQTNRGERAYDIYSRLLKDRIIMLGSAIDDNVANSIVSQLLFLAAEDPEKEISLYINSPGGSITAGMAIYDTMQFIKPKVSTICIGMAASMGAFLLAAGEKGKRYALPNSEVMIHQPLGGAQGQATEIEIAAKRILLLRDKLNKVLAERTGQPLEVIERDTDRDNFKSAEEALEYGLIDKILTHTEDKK
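Purified B. subtilis ClpP, 10 microg/mL final in Tris/HCl pH8 with KCl, BSA, glycerol and Tween-20, cleaved an Abz/nitrotyrosine-quenched decapeptide. Fluorescence (ex 320, em 430) was read at 0 and 20 min at room temperature. Delta was normalized to 5.8 microM ADEP and DMSO/no-enzyme controls.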
Active calls of the source: *; [ ] = another dose, or the depositor's remark. Unless noted, calls follow the shape of the dose curve; as a rule, active = well fitted curve in the direction sought with a large enough effect; inconclusive = small, poorly fitted or top-dose-only effect, or another doubt; inactive = no such curve, though single readings can be large; an effect the other way counts as inactive or inconclusive. Potency is read from the fitted curve at half-maximal effect.

Screening Cc1cc(NC(=O)C2CCN(S(=O)(=O)c3cccs3)CC2)no1 returned DT40 TDP1 CPT -75.7%, TDP1 inh 1.9%, TDP1 cell noCPT inconclusive and ClpP mod -0.4%.
For Cc1ccc2c(c1)sc(-c1ccc(N(C)C)cc1)[n+]2C the results were DT40 TDP1 CPT 0.0366µM*, TDP1 cell noCPT 0.0184µM* and ClpP mod inconclusive.
COc1ccc(Cn2c(O)c(/C=N/NC(=O)c3cccnc3)c3ccccc3c2=O)cc1 was read as DT40 TDP1 CPT 14.6µM*, TDP1 inh 11.4% and TDP1 cell noCPT 23.1µM*.
Cn1c(=Nc2ccccc2)sc2ccccc21 was read as DT40 TDP1 CPT -14.5%, TDP1 inh -6.1%, TDP1 cell noCPT -3.1% and ClpP mod -2.3%.
O=C(NCC(=O)N1CCCCCCC1)c1ccc(Cl)c(Cl)c1 was read as DT40 TDP1 CPT -16.6%, TDP1 cell noCPT inconclusive and ClpP mod -0.2%.
CC(C)(C)C(=O)N(Cc1ccc(Cl)cc1)c1cnccn1 was read as DT40 TDP1 CPT inconclusive, TDP1 cell noCPT 11.6µM* and ClpP mod -1.9%.
`Cc1occc1-c1nnc(SCC(=O)Nc2nccs2)n1CCc1ccccc1` gave DT40 TDP1 CPT 14.6µM*, TDP1 inh 4.7%, TDP1 cell noCPT 18.4µM* and ClpP mod 1.0%.
For CC(NC(=O)c1cc(S(=O)(=O)N(C)C)ccc1Cl)C1CC2CCC1C2 (stereo unspecified) the results were DT40 TDP1 CPT 16.4µM*, TDP1 inh 1.1%, TDP1 cell noCPT 9.2µM* and ClpP mod -0.2%.
For COc1c(C(CC(C)C)OC(C)=O)ccc2c1C(=O)OCc1cc(C)cc(O)c1O2 (stereo unspecified) the results were DT40 TDP1 CPT 9.2µM*, TDP1 cell noCPT 11.6µM* and ClpP mod 2.2%.
`COc1ccc(C)cc1S(=O)(=O)N(CC(=O)Nc1cccc([N+](=O)[O-])c1)c1ccccc1` gave DT40 TDP1 CPT 14.6µM*, TDP1 inh 5.8%, TDP1 cell noCPT 20.6µM* and ClpP mod 1.5%.
Screening CCCN1C(C(=O)c2ccccc2)=C(OC(=O)COc2ccccc2)c2ccccc2S1(=O)=O returned DT40 TDP1 CPT 4.11µM*, TDP1 inh 9.8%, TDP1 cell noCPT 4.11µM* and ClpP mod -2.1%.
Cc1ccn2c(=O)cc(COc3cccc(NC(=O)Nc4cccc(Cl)c4C)c3)nc2c1 was read as DT40 TDP1 CPT inconclusive, TDP1 inh 5.4%, TDP1 cell noCPT 23.1µM* and ClpP mod -7.0%.
O=S(=O)(c1ccc(F)cc1)N(Cc1nc(-c2ccc(Cl)cc2)no1)C1CCCCC1 was read as DT40 TDP1 CPT inconclusive, TDP1 inh -2.5%, TDP1 cell noCPT 25.9µM* and ClpP mod 0.8%.
CSCCNC(=O)C1(C)CCN1C(=O)CCc1ccccc1 (stereo unspecified) was read as DT40 TDP1 CPT -12.9%, TDP1 cell noCPT 0.7% and ClpP mod 0.3%.
Screening O=C(NCc1cccnc1)c1cnn(-c2nccc(-c3cccs3)n2)c1C1CC1 returned DT40 TDP1 CPT -0.7%[9.04 µM] and TDP1 cell noCPT inconclusive.
`C[C@@H]1CN([C@@H](C)CO)C(=O)c2cc(NC(=O)CCC(F)(F)F)ccc2O[C@H]1CN(C)Cc1ccc(Cl)c(Cl)c1` gave DT40 TDP1 CPT 20.6µM*, TDP1 inh 1.3%, TDP1 cell noCPT inconclusive and ClpP mod 1.5%.
COc1cc(C2Nc3ccccc3C(=O)N2c2ccccc2OC)ccc1O (stereo unspecified) was read as DT40 TDP1 CPT -6.7%, TDP1 inh 5.7%, TDP1 cell noCPT -14.7% and ClpP mod 31.6µM*.
CCCCCCN(C(=O)CCCCCN1C(=O)NC(c2ccc([N+](=O)[O-])cc2)C(C(=O)OCc2ccccc2)=C1C)C(C(=O)NCCCC)C1CCCCC1 (stereo unspecified) was read as DT40 TDP1 CPT inconclusive, TDP1 inh 1.8%[56.1 µM], TDP1 cell noCPT 5.8µM* and ClpP mod 3.8%.
`Clc1ccc(-c2nnc(-c3ccc(Br)cc3)c(N3CCSCC3)n2)cc1` gave DT40 TDP1 CPT 11.6µM*, TDP1 inh 3.4%, TDP1 cell noCPT 11.6µM* and ClpP mod 0.9%.
`CCOc1cc(N2CCOCC2)c(OCC)cc1NC(=O)CCS(=O)(=O)c1ccc(Cl)cc1` gave DT40 TDP1 CPT 4.11µM*, TDP1 inh 4.2%, TDP1 cell noCPT 1.84µM* and ClpP mod 1.0%.
`Nc1ccccc1N=Cc1ccc(-c2cccc(Cl)c2)o1` gave DT40 TDP1 CPT 20.6µM*, TDP1 inh 6.3% and TDP1 cell noCPT 23.1µM*.
`O=C(NCC(c1ccco1)N1CCN(c2ccccc2F)CC1)c1ccc2c(c1)OCO2` (stereo unspecified) gave DT40 TDP1 CPT inconclusive, TDP1 cell noCPT 18.4µM* and ClpP mod -2.4%.
Screening CCc1nnc(NS(=O)(=O)c2ccc(NC(=O)c3ccccc3C)cc2)s1 returned DT40 TDP1 CPT -5.8%, TDP1 inh 0.0%, TDP1 cell noCPT -4.9% and ClpP mod -2.6%.
For C[C@@H]1CN([C@H](C)CO)S(=O)(=O)c2ccc(Br)cc2O[C@H]1CN(C)C(=O)Nc1ccccc1 the results were DT40 TDP1 CPT inconclusive, TDP1 cell noCPT inconclusive and ClpP mod -0.4%.
For CC1=C(C(=O)NCc2cccc(Cl)c2)C2(CCCCCC2)OC1=O the results were DT40 TDP1 CPT inconclusive, TDP1 inh 2.5%, TDP1 cell noCPT 1.84µM* and ClpP mod -3.0%.
CC(=O)Nc1ccc(NC(=S)NC(=O)/C=C/c2ccc(Cl)cc2)cc1 was read as DT40 TDP1 CPT -5.5%, TDP1 inh 2.6% and TDP1 cell noCPT inconclusive.
`COc1ccc(S(=O)(=O)N2C[C@H]3CON(C)[C@H]3C[C@H]2c2ccc(-c3cccc(F)c3)cc2)cc1` gave DT40 TDP1 CPT -14.0%, TDP1 cell noCPT inconclusive and ClpP mod -1.4%.
CCCCc1ccc(C(=O)COC(=O)c2ccc3nc(C)c(C)nc3c2)cc1 was read as DT40 TDP1 CPT inconclusive, TDP1 cell noCPT inconclusive and ClpP mod -2.2%.
COc1ccc(CNS(=O)(=O)c2cc3c4c(c2)C(C)C(=O)N4CCC3)cc1 (stereo unspecified) was read as DT40 TDP1 CPT -26.5%, TDP1 inh 2.6%, TDP1 cell noCPT inconclusive and ClpP mod -1.3%.
CSc1ccc(CN2CCC(C)(Oc3cnc(Cl)c4ccccc34)C2)cc1 (stereo unspecified) was read as DT40 TDP1 CPT inconclusive, TDP1 cell noCPT inconclusive and ClpP mod -13.9%.
For CN(C)C1=NCCN1CCc1ccc(F)cc1 the results were DT40 TDP1 CPT -0.6%, TDP1 inh -2.1%, TDP1 cell noCPT -9.6% and ClpP mod 0.6%.
For Cc1ccc(Cc2c(-c3cccc(Br)c3)nc3c(C)cc(Br)cn23)cc1 the results were DT40 TDP1 CPT -23.3%, TDP1 cell noCPT inconclusive and ClpP mod -8.6%.
`COc1cc(C(=O)NC2CCCc3ccccc32)cc(OC)c1C` (stereo unspecified) gave DT40 TDP1 CPT inconclusive, TDP1 inh 0.0% and TDP1 cell noCPT inconclusive.
